About 79,000 compounds went through this panel and 15% of them were active in at least one assay; those are over-represented in the sample as a whole. A number with no mark means an inactive call. Calls of active or inactive are those of the source. No stated cut-off is given here; in the data, active means growth inhibition above about 70%; inactive means the rest.
How the values were obtained:
[1] = NCI Yeast Anticancer Drug Screen. Data for the rad50 strain (AID 155);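 further: 0% = growth of vehicle-only cultures of the same strain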; details: S. cerevisiae rad50 strain growth inhibition, hits give high values
Outline: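 Genetically altered yeast (DNA repair pathway); compound treatment; growth inhibition vs vehicle ctrl.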

[2] = NCI Yeast Anticancer Drug Screen. Data for the mec2-1 strain (AID 157); details: S. cerevisiae mec2-1 strain, hits give high values
Outline: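 Strain: mec2-1 (DNA repair/cell cycle alteration). Compound exposure, then growth measured; inhibition expressed relative to vehicle.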

[3] = NCI Yeast Anticancer Drug Screen. Data for the sgs1 mgt1 strain (AID 161);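 further: 0% = growth of cultures given vehicle only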; details: S. cerevisiae sgs1 mgt1 strain, hits give high values
Outline: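 Mutant yeast exposed to compound; growth scored against vehicle-only wells.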

[4] = NCI Yeast Anticancer Drug Screen. Data for the cln2 rad14 strain (AID 165);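 further: 0% = growth equal to vehicle treated cultures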; details: S. cerevisiae cln2 rad14 strain, hits give high values
Outline: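 Compounds are applied to the cln2 rad14 yeast strain, and growth is then compared with that of vehicle-treated cultures to give inhibition.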

[5] = NCI Yeast Anticancer Drug Screen. Data for the bub3 strain (AID 167); details: S. cerevisiae bub3 mutant strain, hits give high values
Outline: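 Yeast carrying a defined mutation is treated with each compound, and growth is compared with that of vehicle-exposed cells to give inhibition.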

[6] = NCI Yeast Anticancer Drug Screen. Data for the mlh1 rad18 strain (AID 175); details: S. cerevisiae mlh1 rad18 strain growth inhibition, hits give high values
Outline: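 Read-out is yeast growth inhibition, calculated against vehicle-only controls. The compound was applied to a strain engineered with DNA damage repair alterations.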

[7] = at 5.0 µM (retest, dose inferred, filed as 0.5)
[8] = at 50.0 µM (retest, dose inferred, filed as 5.0)

| SMILES | growth inhibition [1, 7] | growth inhibition [1, 8] | growth inhibition ([1]; at 50.0 µM) | growth inhibition [2, 7] | growth inhibition [2, 8] | growth inhibition ([2]; at 50.0 µM) | growth inhibition [3, 7] | growth inhibition [3, 8] | growth inhibition ([3]; at 50.0 µM) | growth inhibition [4, 7] | growth inhibition [4, 8] | growth inhibition ([4]; at 50.0 µM) | growth inhibition [5, 7] | growth inhibition [5, 8] | growth inhibition ([5]; at 50.0 µM) | growth inhibition [6, 7] | growth inhibition [6, 8] | growth inhibition ([6]; at 50.0 µM) |
| --- | --- | --- | --- | --- | --- | --- | --- | --- | --- | --- | --- | --- | --- | --- | --- | --- | --- | --- |
| C/C=c1/[nH]c(=O)/c(=C\c2ccccc2)[nH]c1=O | -3% | 9% | 11.3% | 2% | -1% | -3.8% | -2% | 2% | -5.45% | 3% | -2% | 24.6% | -2% | -4% | -7.35% | 24% | 1% | 4.35% |
| c1ccc2c(c1)Nc1cc3ccccc3cc1N2 | 41% | 91% (active) | 74% (active) | 30% | 61% | 43.1% | 11% | 47% | 36.3% | -9% | 41% | 22.9% | 39% | 80% (active) | 43.1% | 37% | 75% (active) | 61.6% |
| CC1=C(C(=O)Nc2ccccc2C)C(c2ccc(Cl)c(Cl)c2)C(C(=O)Nc2ccccc2C)=C(C)N1 | 5% | 5% | 84% (active) | 2% | 2% | 76.3% (active) | -5% | -5% | 79.4% (active) | 8% | 8% | 78.5% (active) | -19% | -19% | 82% (active) | 8% | 8% | 77.1% (active) |
| Cc1ccnc(NC(c2ccccc2)c2ccc3cccnc3c2O)c1 (configuration not stated) | 0% | 95% (active) | 98.3% (active) | -5% | 97% (active) | 96.3% (active) | -3% | 95% (active) | 97.7% (active) | -7% | 95% (active) | 95.4% (active) | -6% | 96% (active) | 98.7% (active) | 6% | 95% (active) | 97.4% (active) |
| O=C(CC1(O)C(=O)Nc2c(Cl)ccc(Cl)c21)c1ccc(Cl)cc1Cl (configuration not stated) | 25% | 25% | 91.6% (active) | 13% | 13% | 90.7% (active) | 18% | 18% | 90.8% (active) | -6% | -6% | 91.3% (active) | -2% | -2% | 93.7% (active) | 19% | 19% | 92.2% (active) |
| OCc1ccccc1CC(O)(c1ccccc1)c1ccccc1 | -7% | 92% (active) | 97.8% (active) | -8% | 87% (active) | 97.3% (active) | -7% | 94% (active) | 95.8% (active) | -3% | 70% (active) | 75.5% (active) | -19% | 11% | 88.5% (active) | -20% | 90% (active) | 94.4% (active) |
| CC(N)C(O)c1ccc2ccc3ccccc3c2c1 (configuration not stated) | -35% | 96% (active) | 63.7% | 0% | 96% (active) | 3.65% | 0% | 96% (active) | 64.8% | -13% | 36% | 38.7% | 6% | 97% (active) | 66.9% | 11% | 98% (active) | 58.1% |
| CN(C)CCNc1ccc(O)c2sc3ccccc3c(=O)c12 | 0% | 82% (active) | 81.8% (active) | -6% | 56% | 42.8% | -7% | 70% (active) | 48.1% | -7% | 19% | 30.6% | -9% | 3% | 33.4% | -5% | 81% (active) | 51% |
| CN(C=O)c1ccc2c(c1)Cc1ccccc1-2 | 14% | 80% (active) | 47.7% | 4% | 22% | 24.8% | 27% | 82% (active) | 44.9% | 2% | 40% | 58.8% | 15% | 55% | 22.2% | 13% | 74% (active) | 82% (active) |
| COC(=O)C([NH-])c1ccccc1.COC(=O)C([NH-])c1ccccc1.[Cl][Pt+2][Cl] (configuration not stated) | 16% | 81% (active) | 69% | 11% | 37% | 46.9% | 39% | 76% (active) | 76.3% (active) | 0% | 43% | 58% | 5% | 27% | 30.2% | 21% | 60% | 76.7% (active) |
| Cc1cc(-c2ccccc2)nc2nc3ccccc3n12 | 2% | 30% | 7.95% | 16% | 21% | 5.8% | -11% | 67% | 12.4% | 14% | 43% | -30.7% | 21% | 82% (active) | 29.2% | -6% | 45% | 31.6% |
| c1cc[c]([Sn]([NH]c2ncnc3[nH]cnc23)([NH]c2ncnc3[nH]cnc23)[c]2ccccc2)cc1 | -10% | 93% (active) | 71% (active) | -6% | 95% (active) | 47.6% | 2% | 96% (active) | 58.3% | -2% | 73% (active) | 29.4% | -4% | 95% (active) | 57.4% | -7% | 94% (active) | 89.2% (active) |
| CCCCCCCCCCCCCCCCCCn1[se]c2ccccc2c1=O | 7% | 7% | 69.3% | 16% | 16% | 45.4% | 17% | 17% | 83.8% (active) | 15% | 15% | 59.1% | 0% | 0% | 76.5% (active) | -1% | -1% | 33.5% |
| Cc1ccc2c(ccc3c[n+]4c5ccccc5ccc4n32)c1 | 96% (active) | 99% (active) | 99.4% (active) | 92% (active) | 99% (active) | 99.5% (active) | 95% (active) | 100% (active) | 98.7% (active) | 94% (active) | 99% (active) | 97.3% (active) | 93% (active) | 99% (active) | 99.3% (active) | 95% (active) | 99% (active) | 99.2% (active) |
| O=C(O)c1c(Cl)c(Cl)c(Cl)c(Cl)c1-c1c2cc(I)c(=O)c(I)c-2oc2c(I)c(O)c(I)cc12 | 75% (active) | 98% (active) | 91.3% (active) | 99% (active) | 99% (active) | 92.1% (active) | 82% (active) | 98% (active) | 91.6% (active) | 98% (active) | 97% (active) | 90.2% (active) | 98% (active) | 98% (active) | 91.4% (active) | 97% (active) | 97% (active) | 91.2% (active) |
| O=C1OC(=O)C2C3CCC(C3=C3CCCCC3)C12 (configuration not stated) | -2% | 93% (active) | 35% | 7% | 95% (active) | 28.2% | -1% | 58% | 40% | 5% | 96% (active) | -8.55% | 5% | 95% (active) | 10.8% | -1% | 93% (active) | 36.8% |
| Cc1ccc(O)c(Cc2ccccc2Cl)c1 | -2% | 99% (active) | 99.3% (active) | -7% | 99% (active) | 99.3% (active) | -4% | 98% (active) | 99.5% (active) | -19% | 99% (active) | 99% (active) | -13% | 99% (active) | 92.7% (active) | -5% | 99% (active) | 99% (active) |
| Cc1ccc(/C=C/C(=O)c2cc(CN(C)C)c(O)c(CN(C)C)c2)cc1 | 1% | 5% | 41.9% | 0% | 25% | -1.25% | -1% | 11% | -9.5% | 4% | -4% | 55.6% | 3% | 8% | -3.35% | -2% | 23% | 1.4% |
| CC(=O)OC1CCC23COC(CC(C)C2C)C3(Br)C1 (configuration not stated) | -5% | 12% | -19.5% | 13% | 8% | 4.2% | 2% | 8% | 1.4% | -2% | -5% | 52.3% | 6% | 1% | -4.55% | 3% | -4% | 1.7% |

Source: PubChem BioAssay (NCI)
